Experimental data from PubChem BioAssay AID2590 (National Center for Advancing Translational Sciences (NCATS), 2010).
Where “and” joins values, the source holds several entries; their conditions need not be identical. Equal values may be shown once. Records with an inconclusive call do not appear. Values without a mark were called inactive. Calls of active or inactive are those of the source. Calls come from the whole dose curve; as a rule, active = well fitted curve in the direction sought with a large enough effect; inconclusive = small, poorly fitted or top-dose-only effect, or another doubt; inactive = no such curve, though single readings can be large or run the other way.

Each compound was assayed against Lysosomal acid glucosylceramidase (Homo sapiens) (UniProt P04062) (assay: qHTS Assay for Inhibitors and Activators of N370S glucocerebrosidase as a Potential Chaperone Treatment of Gaucher Disease: Primary Screen Confirmation). Conditions: N370S glucocerebrosidase enzyme activity, fluorogenic substrate; series mostly up to 54 µM; activity change, negative = inhibition: at the top concentration.
Procedure, shortened: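 Patient-spleen homogenate carrying N370S GC (27 ug) in pH 5.0 citrate buffer with 0.01% Tween-20, 1 mM 4-methylumbelliferyl-beta-glucoside, 40 min at 37C; fluorescence 365/440 nm after NaOH/glycine stop; AC50 from Hill fits.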
Potency is the fitted concentration of half-maximal effect.
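Throughout, for Potency: enzyme source is Gaucher patient spleen homogenate not purified recombinant protein.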
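Throughout, for activity change, negative = inhibition: 0% = enzyme with DMSO and -100% = no enzyme basal signal.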

Chain of Lysosomal acid glucosylceramidase (Homo sapiens) (P04062 whole entry N409S): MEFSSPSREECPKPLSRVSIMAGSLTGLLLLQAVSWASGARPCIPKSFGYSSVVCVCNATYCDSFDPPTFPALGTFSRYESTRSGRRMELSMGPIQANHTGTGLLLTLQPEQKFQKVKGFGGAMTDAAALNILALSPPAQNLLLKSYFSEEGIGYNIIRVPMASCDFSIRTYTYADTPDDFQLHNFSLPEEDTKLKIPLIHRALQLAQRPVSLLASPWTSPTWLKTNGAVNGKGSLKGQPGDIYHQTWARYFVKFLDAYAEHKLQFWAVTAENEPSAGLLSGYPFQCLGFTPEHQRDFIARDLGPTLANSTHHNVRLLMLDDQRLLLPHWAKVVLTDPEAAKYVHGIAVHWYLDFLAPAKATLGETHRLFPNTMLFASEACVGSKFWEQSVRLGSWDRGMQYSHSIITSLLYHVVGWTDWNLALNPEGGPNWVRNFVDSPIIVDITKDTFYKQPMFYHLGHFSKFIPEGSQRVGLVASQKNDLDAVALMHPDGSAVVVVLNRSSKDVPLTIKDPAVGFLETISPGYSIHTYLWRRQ

Structure (SMILES)	Potency	activity change, negative = inhibition [%]
c1ccc(CNc2nc(-c3cccs3)nc3ccccc23)cc1	7.13 µM (active) and 5.66 µM (active)	–
CC(Nc1nc(-c2ccccc2F)nc2ccccc12)c1ccccc1 (configuration not stated)	3.66 µM (active)	–
CCOc1ccccc1NC(=O)CN(c1ccc(C)cc1)S(=O)(=O)c1c(C)noc1C	–	20.7
O=S(=O)(c1ccc(F)cc1)N1CCN(c2nc(-c3ccc(F)cc3)nc3cc(Cl)ccc23)CC1	–	-2.14
c1ccc2c(NCC3CCCO3)nc(N3CCOCC3)nc2c1 (configuration not stated)	–	6.26
Cc1ccc(S(=O)(=O)N2CCN(c3nc(-c4ccc(CN5CCNCC5)s4)nc4ccccc34)CC2)cc1	12.7 µM (active)	–
O=S(=O)(c1cccc(C(F)(F)F)c1)N1CCN(c2nc(-c3cccs3)nc3cc(Cl)ccc23)CC1	–	0.777
CC(=O)Nc1ccc(NC(=O)COc2ccccc2C(=O)Nc2cccc(Cl)c2Cl)cc1	–	-7.21
COc1ccc(-c2cc3ccc(OCC(C)=O)cc3oc2=O)cc1	–	28.4
O=S(=O)(c1cccc(Cl)c1)N1CCN(c2nc(-c3cccs3)nc3ccccc23)CC1	1.6 µM (active) and 1.79 µM (active)	–
COc1ccc(N(CC(=O)NC2CCCCC2)S(=O)(=O)c2c(C)[nH]c(=O)[nH]c2=O)cc1	11.2 µM (active)	–
Cc1ccc(S(=O)(=O)N2CCN(c3nc(-c4cccs4)nc4ncccc34)CC2)cc1	2.25 µM (active)	–
